Sampled rows, rich in hits. Any-hit rate of the full collection: about 1.6%.
KCNQ2 pot: potentiators of rat KCNQ2 potassium channel. CHO-K1 KCNQ2, FluxOR thallium flux fluorescence; active compounds read high. AID 2239. hit rate 0.54% among 310,000. O88943. B-score at 10 µM;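 active = fluorescence ratio B-score at least 3 SD of library B-scores, with initial fluorescence B-score within 3 of them, cut at about 5.3 in these data; same plate scores as AID 2156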;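 note: B-score of peak minus minimum over baseline fluorescence ratio after K+ and Tl+ stimulus; positive B-score means potentiation of KCNQ2 with more thallium influx and brighter signal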
KCNQ2 block: inhibitors of rat KCNQ2 potassium channel. O88943. CHO-K1 KCNQ2, FluxOR thallium flux, 20 min; active compounds read low. B-score at 10 µM. hit rate 1.1% among 310,000;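 active = fluorescence ratio B-score at most minus 3 library SDs, with starting brightness B-score within 2 library SDs, cut at about -5.5 in these data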
KCNQ2 inh conf: rat KCNQ2 channel inhibition, confirmatory screen; hit rate 57% among 1,000; shares compounds with KCNQ2 block; activity change, negative = inhibition, % at 10 µM; KCNQ2-expressing cells, thallium flux; active compounds read low; AID 493025
KCNQ1 spec: selectivity of KCNQ2 inhibitors against human KCNQ1. KCNQ1-expressing cells, FluxOR thallium flux fluorescence; active compounds read low. activity change, negative = inhibition, % at 10 µM. shares compounds with KCNQ2 block. AID 493026. hit rate 15% among 1,000;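 active = activity change at least 3 SD of negative controls below their mean in both duplicate wells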;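 note: CHO cells stably transfected with KCNQ1 and depolarized by potassium stimulus; peak minus minimum fluorescence over baseline after thallium addition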
CHO Tl ctr: KCNQ2 inhibitor counter-screen hit in parental CHO cells. activity change, % at 10 µM. shares compounds with KCNQ2 block. thallium flux counter-screen; active compounds read low. hit rate 14% among 1,000
KCNQ2 patch conf: blocks rat KCNQ2 current in automated patch clamp; shares compounds with KCNQ2 block; calls only at 10 µM; KCNQ2-expressing cells; hit rate 49% among 550
Of the large screens only hits and unclear results are named; the others gave an inactive call (follow-up assays come after a bar, where shown). Unless noted, the rule behind the calls is not given here.

CC(=O)Nc1ccc2c3c(cccc13)CC2	none
c1ccc(-c2nc(NCCCN3CCOCC3)c3ccccc3n2)cc1	none
Cc1nc2nc(NC(=O)c3ccco3)[nH]n2c(=O)c1C	none (no result: KCNQ2 pot)
CC12CC(NC(=O)N1c1cccc(C(=O)N3CCN(c4ccccc4)CC3)c1)c1ccccc1O2 (stereo not drawn)	KCNQ2 block -7.3 | KCNQ2 inh conf inactive | KCNQ1 spec inactive | CHO Tl ctr inactive
Fc1ccc(-c2csc(N3CCC(c4ccccc4)C3)n2)cc1 (stereo not drawn)	KCNQ2 block -9.5 | KCNQ2 inh conf inactive | KCNQ1 spec inactive | CHO Tl ctr inactive
COc1ccc(C(=O)N/C(=C\c2cn(S(=O)(=O)N(C)C)c3ccccc23)C(=O)N2CCN(C)CC2)cc1	none
CCOC(=O)C1C(=O)C=C(c2ccc([N+](=O)[O-])cc2)CC1c1ccccc1 (stereo not drawn)	none (no result: KCNQ2 pot)
CCOC(=O)N1CCC(n2c(SCC(=O)N3CCC(C)CC3)nc3ccccc3c2=O)CC1	KCNQ2 block -7.8 | KCNQ2 inh conf inactive | KCNQ1 spec inactive | CHO Tl ctr inactive
COc1ccc(CNCCCC(=O)Nc2c(Cl)ccc(C)c2Cl)cc1OC	none (no result: KCNQ2 pot)
N#C/C(=N\Nc1ccc(F)cc1)C(=O)C1CC1	none
N#Cc1nc(COc2ccc(F)cc2)oc1N1CCN(Cc2ccccc2)CC1	KCNQ2 block -6.95 | KCNQ2 inh conf -16.5% | KCNQ1 spec inactive | CHO Tl ctr inactive | KCNQ2 patch conf active
CC(NC(=O)/C(C#N)=C/c1ccc(Cl)c([N+](=O)[O-])c1)c1ccccc1 (stereo not drawn)	KCNQ2 block -11 | KCNQ2 inh conf -26% | KCNQ1 spec inactive | CHO Tl ctr inactive | KCNQ2 patch conf inactive
Cc1cccc(OCc2nnc(SCC(=O)N3c4ccccc4CCc4ccccc43)o2)c1	KCNQ2 block -7.3 | KCNQ2 inh conf inactive | KCNQ1 spec inactive | CHO Tl ctr inactive
Cc1cc(Cl)c(OCCCNCc2ccccc2)c(Br)c1	none (no result: KCNQ2 pot)
Cc1nc2ccccc2c(=O)n1/N=C/c1cn(-c2ccccc2)nc1-c1cccs1	KCNQ2 block -9.06 | KCNQ2 inh conf -36.0% | KCNQ1 spec inactive | CHO Tl ctr inactive | KCNQ2 patch conf inactive
COc1ccc2oc(C(=O)NC3(C)CCS(=O)(=O)C3)c(C)c2c1 (stereo not drawn)	none
COc1cc2c(cc1NC(=O)C(c1ccccc1)c1ccccc1)CCCC2	KCNQ2 block -7.06 | KCNQ2 inh conf -33.5% | KCNQ1 spec inactive | CHO Tl ctr inactive | KCNQ2 patch conf active
COc1ccccc1CNCc1cc(Br)ccc1OC	none
CN(CC(=O)Nc1ccccc1Cl)C(=O)COC(=O)Cc1ccc(F)cc1	none
Cc1nc2sccn2c(=O)c1S(=O)(=O)Nc1cccc(Cl)c1C	none (no result: KCNQ2 pot)
O=C(CCC(=O)N(CC(=O)NC1CCCC1)c1cccc(F)c1)Nc1nccs1	none
Cc1ccccc1OCC(=O)NCCC1=CCCCC1	KCNQ2 block -7.34 | KCNQ2 inh conf inactive | KCNQ1 spec inactive | CHO Tl ctr inactive
COC(=O)c1c(NC(=O)CN2CCCc3ccccc32)sc(C)c1C	KCNQ2 block -7.66 | KCNQ2 inh conf -37.5% | KCNQ1 spec -33.0% | CHO Tl ctr -33.0% | KCNQ2 patch conf inactive
Cc1ccccc1CNS(=O)(=O)c1ccccc1[N+](=O)[O-]	none
O=[N+]([O-])c1cc([N+](=O)[O-])c2c(=Nc3ccccc3)n(-c3ccccc3)n(O)c2c1	KCNQ2 block -9.75 | KCNQ2 inh conf -34.0% | KCNQ1 spec -39.5% | CHO Tl ctr -27.5% | KCNQ2 patch conf active
O=C(CSc1n[nH]c(=O)[nH]c1=O)N/N=C/c1ccccc1O	none
CC(C)c1nc(N2CCN(C(=O)c3ccco3)CC2)c2c3c(sc2n1)CCCC3	KCNQ2 block -8.7 | KCNQ2 inh conf inactive | KCNQ1 spec inactive | CHO Tl ctr inactive
CC1CCN(C(C(=O)Nc2ccc3c(c2)OCO3)c2ccccc2)CC1 (stereo not drawn)	KCNQ2 block -7 | KCNQ2 inh conf inactive | KCNQ1 spec inactive | CHO Tl ctr inactive
COc1ccc(OCC(=O)N2CCc3ccccc3C2)cc1	none (no result: KCNQ2 pot)
CC(CC(=O)NCc1ccc(Cl)cc1)S(=O)(=O)c1ccc2c(c1)NC(=O)CO2 (stereo not drawn)	none
O=C(NCC(c1ccc(F)cc1)N1CCOCC1)c1cc(F)c(F)c(F)c1F (stereo not drawn)	none (no result: KCNQ2 pot)
CN(C(=O)CC1C(=O)NCCN1CC(c1ccccc1)c1ccccc1)C(C1CC1)C1CC1 (stereo not drawn)	none (no result: KCNQ2 pot)
O=C(CCNC(=O)c1ccc(Br)cc1)Nc1ccccc1N1CCCC1	none (no result: KCNQ2 pot)
